# Results taken from the supplement of paper PMC11001985.
# Compound: C#CCNC(=O)CCSSCCC(=O)NCCc1ccc(C=O)c(C=O)c1
# Test: lysine labeling ratio R10:1 (500 µM / 50 µM probe), SILAC-ABPP in living cells; higher = lower intrinsic lysine reactivity toward the probe, active = 2 or less
# Details: HeLa; probe concentrations 500 vs 50 µM
# Procedure, shortened: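 Forward and reverse SILAC label swaps were used with living light and heavy HeLa cells in PBS at room temperature, which were given an alkyne-tagged, disulfide-linked lysine probe at 50 µM or 500 µM. R is the per-lysine filtered median high-probe/low-probe MS1 peptide ratio, with the median then taken across both swap directions. Values are limited to 20.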
# Sequence of UniProt Q6YHK3 (Q6YHK3 whole entry): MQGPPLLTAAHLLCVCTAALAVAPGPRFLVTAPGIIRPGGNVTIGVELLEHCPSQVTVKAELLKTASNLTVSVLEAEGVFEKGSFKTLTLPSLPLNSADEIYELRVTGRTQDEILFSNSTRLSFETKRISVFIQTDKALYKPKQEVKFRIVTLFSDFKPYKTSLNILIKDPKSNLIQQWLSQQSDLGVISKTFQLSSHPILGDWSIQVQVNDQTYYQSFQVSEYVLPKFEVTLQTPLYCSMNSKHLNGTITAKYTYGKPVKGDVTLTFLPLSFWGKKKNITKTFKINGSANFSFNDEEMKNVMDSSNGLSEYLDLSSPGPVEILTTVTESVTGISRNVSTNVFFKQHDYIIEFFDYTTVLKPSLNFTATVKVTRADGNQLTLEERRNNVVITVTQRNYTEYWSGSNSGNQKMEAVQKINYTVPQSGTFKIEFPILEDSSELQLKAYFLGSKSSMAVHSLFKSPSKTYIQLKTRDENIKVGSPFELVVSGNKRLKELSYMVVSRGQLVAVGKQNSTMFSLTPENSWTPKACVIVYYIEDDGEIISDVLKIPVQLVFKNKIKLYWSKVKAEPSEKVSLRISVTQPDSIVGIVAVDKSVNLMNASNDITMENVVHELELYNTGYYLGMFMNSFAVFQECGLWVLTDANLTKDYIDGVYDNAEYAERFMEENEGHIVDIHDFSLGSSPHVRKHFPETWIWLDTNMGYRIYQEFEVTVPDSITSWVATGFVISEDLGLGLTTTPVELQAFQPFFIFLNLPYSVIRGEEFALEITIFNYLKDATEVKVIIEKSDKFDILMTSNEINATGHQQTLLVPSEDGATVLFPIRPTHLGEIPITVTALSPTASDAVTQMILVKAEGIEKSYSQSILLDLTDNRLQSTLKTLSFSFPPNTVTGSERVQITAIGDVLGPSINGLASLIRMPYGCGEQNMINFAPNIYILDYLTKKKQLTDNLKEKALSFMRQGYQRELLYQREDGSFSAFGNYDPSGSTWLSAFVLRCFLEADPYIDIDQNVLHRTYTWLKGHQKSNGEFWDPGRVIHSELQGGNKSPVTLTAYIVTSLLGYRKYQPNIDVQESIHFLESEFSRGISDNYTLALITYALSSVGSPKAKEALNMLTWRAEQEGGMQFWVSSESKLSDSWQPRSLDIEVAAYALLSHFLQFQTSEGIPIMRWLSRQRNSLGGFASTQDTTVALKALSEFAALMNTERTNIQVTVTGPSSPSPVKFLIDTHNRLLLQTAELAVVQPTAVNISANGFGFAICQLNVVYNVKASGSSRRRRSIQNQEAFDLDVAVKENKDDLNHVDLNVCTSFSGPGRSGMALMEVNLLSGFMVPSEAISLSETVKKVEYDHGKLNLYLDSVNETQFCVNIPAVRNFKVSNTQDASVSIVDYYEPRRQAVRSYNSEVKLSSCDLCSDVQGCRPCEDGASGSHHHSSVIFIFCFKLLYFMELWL
# Sequence of UniProt P05556 (P05556 whole entry): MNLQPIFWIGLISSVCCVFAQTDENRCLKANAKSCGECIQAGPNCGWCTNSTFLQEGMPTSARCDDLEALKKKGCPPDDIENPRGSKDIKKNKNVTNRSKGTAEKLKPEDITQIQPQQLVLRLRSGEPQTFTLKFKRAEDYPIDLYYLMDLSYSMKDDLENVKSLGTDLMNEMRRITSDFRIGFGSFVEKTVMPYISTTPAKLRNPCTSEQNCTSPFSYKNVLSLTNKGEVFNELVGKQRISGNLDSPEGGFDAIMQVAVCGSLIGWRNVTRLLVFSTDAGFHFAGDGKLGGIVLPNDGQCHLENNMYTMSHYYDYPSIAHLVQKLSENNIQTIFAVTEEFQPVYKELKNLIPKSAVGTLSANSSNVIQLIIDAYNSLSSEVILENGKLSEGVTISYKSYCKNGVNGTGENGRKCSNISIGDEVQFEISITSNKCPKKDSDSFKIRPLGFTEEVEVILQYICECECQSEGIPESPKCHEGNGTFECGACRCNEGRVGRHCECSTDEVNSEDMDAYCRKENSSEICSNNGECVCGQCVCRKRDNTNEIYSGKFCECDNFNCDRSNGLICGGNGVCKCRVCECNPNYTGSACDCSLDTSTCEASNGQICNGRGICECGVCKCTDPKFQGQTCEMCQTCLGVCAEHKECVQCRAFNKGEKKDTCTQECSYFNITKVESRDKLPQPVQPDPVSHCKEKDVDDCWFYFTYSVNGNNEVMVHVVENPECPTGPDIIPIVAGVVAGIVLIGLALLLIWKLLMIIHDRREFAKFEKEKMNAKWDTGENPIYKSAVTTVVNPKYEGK
# Sequence of UniProt Q03167 (Q03167 whole entry): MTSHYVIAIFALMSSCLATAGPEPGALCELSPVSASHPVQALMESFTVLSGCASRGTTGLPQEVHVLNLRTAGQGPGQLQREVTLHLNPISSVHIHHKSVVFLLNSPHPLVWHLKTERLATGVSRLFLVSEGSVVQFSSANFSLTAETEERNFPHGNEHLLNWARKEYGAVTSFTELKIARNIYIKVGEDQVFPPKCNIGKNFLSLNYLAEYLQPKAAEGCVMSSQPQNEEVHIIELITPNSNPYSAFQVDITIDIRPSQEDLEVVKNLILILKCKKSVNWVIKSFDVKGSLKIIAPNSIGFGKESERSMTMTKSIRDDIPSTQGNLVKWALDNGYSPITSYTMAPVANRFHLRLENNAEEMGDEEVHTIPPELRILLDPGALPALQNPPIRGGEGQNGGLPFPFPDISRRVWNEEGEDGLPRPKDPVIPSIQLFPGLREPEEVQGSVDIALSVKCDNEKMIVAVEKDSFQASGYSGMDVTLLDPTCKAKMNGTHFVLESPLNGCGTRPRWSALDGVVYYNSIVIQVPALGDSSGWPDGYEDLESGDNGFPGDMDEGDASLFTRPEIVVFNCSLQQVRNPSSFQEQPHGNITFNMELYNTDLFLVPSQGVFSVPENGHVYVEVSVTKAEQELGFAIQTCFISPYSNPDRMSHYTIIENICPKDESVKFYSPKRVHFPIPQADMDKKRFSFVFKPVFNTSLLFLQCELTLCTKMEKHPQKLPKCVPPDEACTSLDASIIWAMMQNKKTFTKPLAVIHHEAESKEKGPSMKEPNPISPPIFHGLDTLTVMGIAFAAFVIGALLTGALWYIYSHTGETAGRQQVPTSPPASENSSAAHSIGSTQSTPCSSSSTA
# Sequence of UniProt O15372 (O15372 whole entry): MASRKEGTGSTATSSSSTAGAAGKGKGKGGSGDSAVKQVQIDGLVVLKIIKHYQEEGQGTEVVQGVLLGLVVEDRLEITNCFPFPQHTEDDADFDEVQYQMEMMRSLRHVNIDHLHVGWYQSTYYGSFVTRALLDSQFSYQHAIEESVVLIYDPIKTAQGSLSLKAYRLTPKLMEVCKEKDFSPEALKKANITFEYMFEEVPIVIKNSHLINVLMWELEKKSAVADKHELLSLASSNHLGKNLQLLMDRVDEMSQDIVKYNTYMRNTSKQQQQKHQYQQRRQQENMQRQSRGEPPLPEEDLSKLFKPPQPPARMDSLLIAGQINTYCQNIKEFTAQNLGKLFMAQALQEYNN
# Sequence of UniProt P52565 (P52565 whole entry): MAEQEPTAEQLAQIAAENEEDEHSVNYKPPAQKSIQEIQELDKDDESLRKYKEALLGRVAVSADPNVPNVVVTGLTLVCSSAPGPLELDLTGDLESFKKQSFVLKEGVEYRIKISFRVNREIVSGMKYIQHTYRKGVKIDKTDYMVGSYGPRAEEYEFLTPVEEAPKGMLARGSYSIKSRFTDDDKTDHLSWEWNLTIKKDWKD
# Sequence of UniProt P08195 (P08195 whole entry): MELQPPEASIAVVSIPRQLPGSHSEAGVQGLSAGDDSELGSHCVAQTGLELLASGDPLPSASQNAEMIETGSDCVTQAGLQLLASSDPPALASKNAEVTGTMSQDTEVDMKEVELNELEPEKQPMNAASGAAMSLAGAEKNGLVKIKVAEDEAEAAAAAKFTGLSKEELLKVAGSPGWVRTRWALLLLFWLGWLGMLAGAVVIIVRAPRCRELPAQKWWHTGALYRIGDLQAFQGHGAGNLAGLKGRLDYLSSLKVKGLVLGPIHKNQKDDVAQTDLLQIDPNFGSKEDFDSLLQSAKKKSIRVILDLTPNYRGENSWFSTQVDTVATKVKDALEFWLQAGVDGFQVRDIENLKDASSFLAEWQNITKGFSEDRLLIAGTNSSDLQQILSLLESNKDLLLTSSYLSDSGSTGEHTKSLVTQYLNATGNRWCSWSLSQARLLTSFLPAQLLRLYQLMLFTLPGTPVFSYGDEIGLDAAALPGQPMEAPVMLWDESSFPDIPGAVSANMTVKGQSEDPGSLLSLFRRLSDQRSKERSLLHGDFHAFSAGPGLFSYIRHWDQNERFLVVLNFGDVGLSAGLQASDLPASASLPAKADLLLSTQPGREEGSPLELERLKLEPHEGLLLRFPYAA
# Sequence of UniProt P61769 (P61769 whole entry): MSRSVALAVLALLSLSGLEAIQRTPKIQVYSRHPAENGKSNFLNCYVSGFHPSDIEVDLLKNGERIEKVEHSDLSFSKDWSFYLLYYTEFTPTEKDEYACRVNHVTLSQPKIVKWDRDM
# Sequence of UniProt P10809 (P10809 whole entry): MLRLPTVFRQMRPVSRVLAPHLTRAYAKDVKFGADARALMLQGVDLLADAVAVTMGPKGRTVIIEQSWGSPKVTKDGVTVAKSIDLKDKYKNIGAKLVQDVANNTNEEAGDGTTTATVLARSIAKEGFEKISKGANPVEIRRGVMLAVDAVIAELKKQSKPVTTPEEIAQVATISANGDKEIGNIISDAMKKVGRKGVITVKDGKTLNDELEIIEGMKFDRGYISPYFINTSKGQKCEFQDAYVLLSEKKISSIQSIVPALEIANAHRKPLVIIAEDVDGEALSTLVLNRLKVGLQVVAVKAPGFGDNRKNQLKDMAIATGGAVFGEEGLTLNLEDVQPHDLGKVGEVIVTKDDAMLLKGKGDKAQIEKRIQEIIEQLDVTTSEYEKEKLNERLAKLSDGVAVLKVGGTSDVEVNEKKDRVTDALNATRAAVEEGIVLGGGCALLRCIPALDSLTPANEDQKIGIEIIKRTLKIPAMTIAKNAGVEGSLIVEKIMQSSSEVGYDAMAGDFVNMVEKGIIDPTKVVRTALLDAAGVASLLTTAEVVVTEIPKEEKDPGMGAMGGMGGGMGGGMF
row,Target,lysine labeling ratio R10:1
1,PLS3 (lysine site: K59) (UniProt P13797),1.41 (active)
2,SLC3A2 (lysine site: K255) (UniProt P08195),1.64 (active)
3,SPTBN1 (lysine site: K997) (UniProt Q01082),2.87 (inactive)
4,EPCAM (lysine site: K168) (UniProt P16422),6.35 (inactive)
5,UniProt Q96JJ7 (lysine site: K164),1.61 (active)
6,RPL22 (lysine site: K52) (UniProt P35268),7.72 (inactive)
7,GAPDH (lysine site: K227) (UniProt P04406),1.76 (active)
8,HSPE1 (lysine site: K99) (UniProt P61604),4.89 (inactive)
9,RPS3A (lysine site: K167) (UniProt P61247),1.82 (active)
10,MSN (lysine site: K458) (UniProt P26038),1.55 (active)
11,THRAP3 (lysine site: K711) (UniProt Q9Y2W1),1.73 (active)
12,SEMA3C (lysine site: K40) (UniProt Q99985),3.38 (inactive)
13,UniProt Q8WXI7 (lysine site: K13558),5.1 (inactive)
14,EIF3H (lysine site: K274) (UniProt O15372),1.92 (active)
15,INSR (lysine site: K511) (UniProt P06213),2.12 (inactive)
16,WDR1 (lysine site: K569) (UniProt O75083),5.89 (inactive)
17,CD109 (lysine site: K573) (UniProt Q6YHK3),2.8 (inactive)
18,ENO1 (lysine site: K420) (UniProt P06733),2.65 (inactive)
19,UniProt P62249 (lysine site: K73),3.59 (inactive)
20,ITGB1 (lysine site: K93) (UniProt P05556),2.06 (inactive)

row,Target,lysine labeling ratio R10:1
1,RALA (lysine site: K143) (UniProt P11233),2.44 (inactive)
2,WNT5A (lysine site: K208) (UniProt P41221),2.67 (inactive)
3,DSTN (lysine site: K92) (UniProt P60981),2.43 (inactive)
4,UniProt O94991 (lysine site: K280),1.34 (active)
5,TST (lysine site: K24) (UniProt Q16762),2.33 (inactive)
6,UniProt P08727 (lysine site: K118),3.16 (inactive)
7,SMOC1 (lysine site: K223) (UniProt Q9H4F8),4.99 (inactive)
8,GPRC5A (lysine site: K16) (UniProt Q8NFJ5),6.52 (inactive)
9,MLEC (lysine site: K69) (UniProt Q14165),1.64 (active)
10,CD109 (lysine site: K491) (UniProt Q6YHK3),2.99 (inactive)
11,B2M (lysine site: K26) (UniProt P61769),10.1 (inactive)
12,UniProt P62269 (lysine site: K47),1.41 (active)
13,UniProt P25705 (lysine site: K132),1.76 (active)
14,SMC2 (lysine site: K222) (UniProt O95347),1.74 (active)
15,FLNA (lysine site: K523) (UniProt P21333),3.84 (inactive)
16,TGFBR3 (lysine site: K314) (UniProt Q03167),1.51 (active)
17,UniProt Q8WXI7 (lysine site: K13676),3.84 (inactive)
18,PLXNB2 (lysine site: K1159) (UniProt O15031),1.75 (active)
19,HSPD1 (lysine site: K96) (UniProt P10809),3.85 (inactive)
20,ARHGDIA (lysine site: K178) (UniProt P52565),3.53 (inactive)
